From PubChem
MEKK2 mut-MEK5: signal of MEK5 binding to mutant human MEKK2 PB1 domain | bead flow cytometry, Alexa488-MEK5 binding to MEKK2 mutant | percent response, % at 10 µM | actives 0.35% (n = 290,000); in the data active means percent response above about 24%, passing the limit was not always enough
GRK2 aptamer HTS: human GRK2 inhibition via aptamer displacement; AID 488847; bead flow cytometry, FAM-aptamer displacement from GRK2; actives 0.59% (n = 330,000); P25098; inhibition of aptamer binding, % at 10 µM;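 active means inhibition of aptamer binding above 40%, roughly 3 SD of noise, on plates passing a quality check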;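 further: median bead fluorescence of bound FAM aptamer so fluorescent compounds give negative values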
MEKK3 PB1 HTS: modulators (inhibitors or enhancers) of MEK5 binding to human MEKK3 PB1 domain | Q99759 | bead-based flow cytometry, Alexa488-MEK5 binding to MEKK3; actives lie on both sides; 0 = blocked by unlabeled MEK5, 100 = vehicle | binding response (% of control), % at 10 µM | actives 1.4% (n = 290,000);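 active means binding response more than 3 SD above or below the average of its plate-row segment, actives on both sides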;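 further: Alexa488 bead fluorescence after subtracting the streptavidin-only scavenger bead signal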
Target sequence (Q99759 whole entry, looked up, the tested form may be a part): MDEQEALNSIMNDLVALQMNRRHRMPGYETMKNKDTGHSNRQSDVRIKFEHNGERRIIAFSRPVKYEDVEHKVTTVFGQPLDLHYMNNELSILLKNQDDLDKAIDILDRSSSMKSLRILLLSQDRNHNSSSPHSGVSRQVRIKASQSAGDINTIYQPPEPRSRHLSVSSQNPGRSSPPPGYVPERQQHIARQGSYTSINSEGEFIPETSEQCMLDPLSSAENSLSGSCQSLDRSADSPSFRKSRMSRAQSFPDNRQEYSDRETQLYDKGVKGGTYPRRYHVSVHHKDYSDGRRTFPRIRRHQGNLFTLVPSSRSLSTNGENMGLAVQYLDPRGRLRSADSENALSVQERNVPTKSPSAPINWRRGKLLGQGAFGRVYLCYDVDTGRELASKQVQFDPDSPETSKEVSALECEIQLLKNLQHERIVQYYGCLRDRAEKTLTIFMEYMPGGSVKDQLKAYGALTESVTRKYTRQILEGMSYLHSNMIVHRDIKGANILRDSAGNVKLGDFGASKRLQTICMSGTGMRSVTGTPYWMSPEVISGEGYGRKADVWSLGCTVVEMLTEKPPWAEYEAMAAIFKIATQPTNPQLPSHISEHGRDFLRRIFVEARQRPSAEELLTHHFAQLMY
MEKK2wt PB1 HTS: raises or lowers MEK5 binding to wildtype human MEKK2 PB1 domain; binding response (% of control), % at 10 µM; Q9Y2U5; bead flow cytometry, Alexa488-MEK5 binding to MEKK2 WT; actives lie on both sides; actives 1.1% (n = 290,000); in the data active means binding response below about 67% or above about 130%
GRK2 inh confirm: human GRK2 inhibition confirmation, cherry pick 1; shares compounds with GRK2 aptamer HTS; bead-bound GRK2, FAM-aptamer displacement, flow cytometry; aptamer displacement, % at 10 µM; actives 4% (n = 2,000); AID 504451;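 active means aptamer displacement above 40%, near three times the noise of non-fluorescent compounds, on plates passing quality checks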;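 further: negative values mostly reflect intrinsic compound fluorescence rather than true enhancement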
Aptamer quench: fluorescent aptamer quenching in GRK2 counter-screen dose response. Fluorescent RNA aptamer beads, flow cytometry; active compounds read high. fluorescence change (kMESF span), kMESF (concentration not given with the values). shares compounds with GRK2 aptamer HTS. 110 tested, under 10 active;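 active means compounds whose bead fluorescence drops by more than 37 kMESF across the dose range, marking them as dye quenchers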
FAM quench CP1: quenches fluorescent RNA aptamer, GRK2 hit artifact; shares compounds with GRK2 aptamer HTS; Carboxyfluorescein RNA aptamer on beads, flow cytometry quenching; active compounds read low; fluorescence response (% of DMSO), % at 10 µM; 2,000 tested, under 10 active;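 active means compounds that quench the bead-bound fluorescent RNA probe, cutting fluorescence to under half of the solvent control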;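 further: counterscreen run without GRK2 so only probe quenching by compound is measured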
GRK2 confirm 2: human GRK2 inhibition confirmation, cherry pick 2; shares compounds with GRK2 aptamer HTS; 360 tested, under 10 active; bead-bound GRK2, FAM-aptamer displacement, flow cytometry; inhibition of aptamer binding, % at 10 µM; AID 504782;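 active means inhibition of aptamer binding above 40%, about triple the noise seen with nonglowing compounds, on plates passing quality control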;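 further: negative values mostly come from compounds that fluoresce themselves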
FAM quench CP2: counter-screen for GRK2 binding hits: quenchers of fluorescent RNA aptamer | shares compounds with GRK2 aptamer HTS | carboxyfluorescein RNA aptamer beads, flow cytometry quenching; active compounds read low | fluorescence response vs DMSO, % at 10 µM | 360 tested, under 10 active;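 active means response vs DMSO under 50%, meaning signal dropped by over half, treated as fluorescence quencher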;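 further: labelled aptamer on streptavidin beads without GRK2 as a quench counter-screen; 100% = bead fluorescence of DMSO wells and lower means quenching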
Numbers without * were called inactive. Rows were chosen to be rich in hits. Some 2.5% of all compounds tested hit in one or more screens of this group.

`CCSc1nc2sc3c(c2c(=O)n1CC)CCC3` gave MEKK2 mut-MEK5 10, GRK2 aptamer HTS 3, MEKK3 PB1 HTS 108, MEKK2wt PB1 HTS 106, GRK2 confirm 2 16 and FAM quench CP2 99.
Screening Cc1ccc2[nH]cc(/C=C/c3cc[n+](C)cc3)c2c1 returned MEKK2 mut-MEK5 -3, GRK2 aptamer HTS 0, MEKK3 PB1 HTS 101 and MEKK2wt PB1 HTS 112.
For COCCn1nnnc1C(c1ccc(O)c(OC)c1)N1CCc2ccccc2C1 (stereo not drawn) the results were MEKK2 mut-MEK5 -4, GRK2 aptamer HTS 0, MEKK3 PB1 HTS 97 and MEKK2wt PB1 HTS 103.
For Cc1ccc(S(=O)(=O)Nc2ccccc2CNc2ccc(Br)cn2)cc1 the results were MEKK2 mut-MEK5 0, GRK2 aptamer HTS 2, MEKK3 PB1 HTS 105 and MEKK2wt PB1 HTS 105.
Screening OC1O[C@H](c2ccc3c(c2)OCO3)[C@H]2CO[C@H](c3ccc4c(c3)OCO4)[C@@H]12 (stereo partly drawn) returned MEKK2 mut-MEK5 2, GRK2 aptamer HTS 3, MEKK3 PB1 HTS 89 and MEKK2wt PB1 HTS 82.
Cc1cc(NC(=O)CCS(=O)(=O)c2ccc3c(c2)NC(=O)C(C)S3)ccc1Br (stereo not drawn) was read as MEKK2 mut-MEK5 4, GRK2 aptamer HTS 3, MEKK3 PB1 HTS 102, MEKK2wt PB1 HTS 100, GRK2 confirm 2 19 and FAM quench CP2 102.
For NNC(=O)c1sc2cc(C(F)(F)F)cnc2c1-c1cccnc1 the results were MEKK2 mut-MEK5 1, GRK2 aptamer HTS 41*, MEKK3 PB1 HTS 100, MEKK2wt PB1 HTS 99, GRK2 inh confirm 2 and FAM quench CP1 112.
Screening CN(C)CCCN(C(=O)c1ccc(S(=O)(=O)N2CCCCC2)cc1)c1nc2cc3c(cc2s1)OCO3 returned MEKK2 mut-MEK5 22, GRK2 aptamer HTS 15, MEKK3 PB1 HTS 110, MEKK2wt PB1 HTS 132, GRK2 inh confirm -14 and FAM quench CP1 101.
CCc1nc(SCC(=O)NNC(=O)C(C)C)c2ccccc2n1 was read as MEKK2 mut-MEK5 2, GRK2 aptamer HTS 2, MEKK3 PB1 HTS 106 and MEKK2wt PB1 HTS 107.
For CC(=O)C(CC(=O)N1CCCc2ccccc21)C(=O)Nc1ccc(F)cc1 (stereo not drawn) the results were MEKK2 mut-MEK5 1, GRK2 aptamer HTS 2, MEKK3 PB1 HTS 95 and MEKK2wt PB1 HTS 102.
Screening CC1CCC/C(=N\Nc2ccc(Cl)c(C(=O)O)c2)C1 (stereo not drawn) returned MEKK2 mut-MEK5 -2, GRK2 aptamer HTS 8, MEKK3 PB1 HTS 96 and MEKK2wt PB1 HTS 95.
`O=C(O)C1C2C=CC(C3CC23)C1C(=O)O` (stereo not drawn) gave MEKK2 mut-MEK5 -4, GRK2 aptamer HTS 18, MEKK3 PB1 HTS 89, MEKK2wt PB1 HTS 88, GRK2 confirm 2 6 and FAM quench CP2 101.
CCN(C(=O)C(C)N1C(=O)/C(=C/c2ccco2)SC1=S)C1CCS(=O)(=O)C1 (stereo not drawn) was read as MEKK2 mut-MEK5 -2, GRK2 aptamer HTS 42*, MEKK3 PB1 HTS 96, MEKK2wt PB1 HTS 92, GRK2 inh confirm 1 and FAM quench CP1 102.
`Cc1ccc(C)c(S(=O)(=O)NCc2ccc(C(=O)N3CCCCC3C)cc2)c1` (stereo not drawn) gave MEKK2 mut-MEK5 8, GRK2 aptamer HTS 52*, MEKK3 PB1 HTS 104, MEKK2wt PB1 HTS 104, GRK2 inh confirm 2 and FAM quench CP1 93.
Cc1cc(Cl)c2oc(C(=O)NC3CCC(O)CC3)c(C)c2c1 (stereo not drawn) was read as MEKK2 mut-MEK5 1, GRK2 aptamer HTS 65*, MEKK3 PB1 HTS 101, MEKK2wt PB1 HTS 101, GRK2 inh confirm 0 and FAM quench CP1 97.
`CCCCN(CCCC)CC(O)COc1ccccc1C(=O)Nc1ccccc1` (stereo not drawn) gave MEKK2 mut-MEK5 7, GRK2 aptamer HTS 0, MEKK3 PB1 HTS 106 and MEKK2wt PB1 HTS 116.
For CCOC(=O)C1=C(C(F)(F)F)Nc2ncnn2C1c1cccc(OC)c1OC (stereo not drawn) the results were MEKK2 mut-MEK5 0, GRK2 aptamer HTS 81*, MEKK3 PB1 HTS 108, MEKK2wt PB1 HTS 107, GRK2 confirm 2 -9 and FAM quench CP2 101.
For CCOC(=O)C1=C(COC(=O)CNC(=O)c2ccc(C)cc2)NC(=O)NC1C (stereo not drawn) the results were MEKK2 mut-MEK5 4, GRK2 aptamer HTS 0, MEKK3 PB1 HTS 97 and MEKK2wt PB1 HTS 97.
`CCOc1ccc(C(=O)N2CCCC2C(=O)O)cc1` (stereo not drawn) gave MEKK2 mut-MEK5 5, GRK2 aptamer HTS 2, MEKK3 PB1 HTS 106 and MEKK2wt PB1 HTS 103.
For COC(=O)c1ccc(N2CCc3ccccc32)c([N+](=O)[O-])c1 the results were MEKK2 mut-MEK5 1, GRK2 aptamer HTS 52*, MEKK3 PB1 HTS 98, MEKK2wt PB1 HTS 99, GRK2 inh confirm 0 and FAM quench CP1 97.
`COc1ccc([N+](=O)[O-])cc1NC(=O)COC(C)=O` gave MEKK2 mut-MEK5 -1, GRK2 aptamer HTS 0, MEKK3 PB1 HTS 104 and MEKK2wt PB1 HTS 100.
`CN(C1CCCCC1)S(=O)(=O)c1cccc2nsnc12` gave MEKK2 mut-MEK5 5, GRK2 aptamer HTS 2, MEKK3 PB1 HTS 100 and MEKK2wt PB1 HTS 103.
For Cc1ccc(/C=C2/N=C(c3ccccc3)NNC2=O)cc1 the results were MEKK2 mut-MEK5 1, GRK2 aptamer HTS 93*, MEKK3 PB1 HTS 105, MEKK2wt PB1 HTS 100, GRK2 inh confirm -2 and FAM quench CP1 98.
Screening Cc1ccc(-n2ncc3c(SCC(=O)NNC(=O)C(C)C)ncnc32)cc1 returned MEKK2 mut-MEK5 3, GRK2 aptamer HTS 97*, MEKK3 PB1 HTS 102, MEKK2wt PB1 HTS 104, GRK2 inh confirm -1 and FAM quench CP1 100.
Screening CCCCNC(=O)CNC(=O)c1nn(-c2ccc(OC)cc2)c(=O)c2ccccc12 returned MEKK2 mut-MEK5 4, GRK2 aptamer HTS 26, MEKK3 PB1 HTS 103, MEKK2wt PB1 HTS 104, GRK2 inh confirm 2 and FAM quench CP1 94.
Screening Fc1ccc(CNc2ccccn2)cc1 returned MEKK2 mut-MEK5 -3, GRK2 aptamer HTS 0, MEKK3 PB1 HTS 97 and MEKK2wt PB1 HTS 94.
CCOc1cccc(CNCCO)c1OCc1ccc(Cl)cc1Cl was read as MEKK2 mut-MEK5 19, GRK2 aptamer HTS 0, MEKK3 PB1 HTS 98 and MEKK2wt PB1 HTS 115.
`O=C(COC(=O)c1cccc(OC(F)F)c1)Nc1ncccn1` gave GRK2 aptamer HTS 39, GRK2 inh confirm 10 and FAM quench CP1 96.
O=C(CCc1nc2ccccc2s1)OCC(=O)c1ccccc1 was read as MEKK2 mut-MEK5 7, GRK2 aptamer HTS 1, MEKK3 PB1 HTS 96 and MEKK2wt PB1 HTS 102.
